Results as given in PubChem BioAssay (NCI).
Where “and” joins values, the source holds several entries; their conditions need not be identical. Equal values may be shown once. The panel holds about 83,000 compounds, 20% with a hit somewhere; the sample as a whole holds those more often.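 Values shown are percent growth following 48 h exposure of cells in 96-well plates to a single concentration of compound; below 10 was considered active.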 Calls of active or inactive are those of the source.

Key:
Assay in all cases: NCI-60 one-dose screen, 48 h (100 = growth as untreated, 0 = no growth, -100 = all killed)
Conditions in all cases: 10 µM unless noted
[1] = tested on: SR leukemia
[2] = tested on: RPMI-8226 leukemia
[3] = tested on: OVCAR-8 ovarian
[4] = tested on: OVCAR-5 ovarian
[5] = tested on: OVCAR-4 ovarian
[6] = tested on: SK-OV-3 ovarian
[7] = tested on: IGROV1 ovarian
[8] = tested on: OVCAR-3 ovarian
[9] = tested on: HS 578T breast
[10] = tested on: NCI/ADR-RES ovarian
[11] = tested on: T-47D breast
[12] = tested on: BT-549 breast
[13] = tested on: SW-620 colon
[14] = tested on: MCF7 breast
[15] = tested on: HCT-116 colon
[16] = tested on: HCC-2998 colon
[17] = tested on: KM12 colon
[18] = tested on: MDA-MB-435 melanoma

| Compound | growth [1] | growth [2] | growth [3] | growth [4] | growth [5] | growth [6] | growth [7] | growth [8] | growth [9] | growth [10] | growth [11] | growth [12] | growth [13] | growth [14] | growth [15] | growth [16] | growth [17] | growth [18] |
| --- | --- | --- | --- | --- | --- | --- | --- | --- | --- | --- | --- | --- | --- | --- | --- | --- | --- | --- |
| C#COc1cccc(Nc2ncnc3cc(NC(=O)CF)ccc23)c1 | 20.9% [6.25 µM] (inactive) | 62.4% [6.25 µM] (inactive) | 42.5% [6.25 µM] (inactive) | 87.2% [6.25 µM] (inactive) | 75% [6.25 µM] (inactive) | 34.8% [6.25 µM] (inactive) | 52.4% [6.25 µM] (inactive) | 12% [6.25 µM] (inactive) | 44.2% [6.25 µM] (inactive) | 35.3% [6.25 µM] (inactive) | 40.9% [6.25 µM] (inactive) | 28% [6.25 µM] (inactive) | 25.8% [6.25 µM] (inactive) | 30.6% [6.25 µM] (inactive) | 19% [6.25 µM] (inactive) | 63.8% [6.25 µM] (inactive) | 28.6% [6.25 µM] (inactive) | – |
| C[N+]1(C)CCCC1c1cccnc1 (stereo not given) | 97.8% (inactive) | – | 104% (inactive) | 109% (inactive) | 107% (inactive) | 108% (inactive) | 115% (inactive) | 108% (inactive) | 89.2% (inactive) | 111% (inactive) | 96.5% (inactive) | 85.3% (inactive) | 100% (inactive) | 90.9% (inactive) | 92.5% (inactive) | – | 103% (inactive) | – |
| CCCC[C@@H]1CCN2C[C@@H](O)[C@@H](O)[C@@H]2[C@H]1O | – | – | – | – | – | – | – | – | – | – | – | – | – | 111% [100 µM] (inactive) and 89.6% [100 µM] (inactive) | – | – | – | – |
| CC[C@@H](C)C(=O)O[C@H]1[C@H](O)[C@H]2[C@@H](CN3C[C@@H](C)CC[C@H]3[C@@]2(C)O)[C@@H]2C[C@]34O[C@]5(O)[C@@H](OC(=O)[C@@](C)(O)CC)CC[C@@]3(C)[C@@H]5[C@@H](OC(C)=O)[C@@H](OC(C)=O)[C@H]4[C@@]21O | 100% (inactive) | 94.1% (inactive) | 94.2% (inactive) | 103% (inactive) | 95.1% (inactive) | 93.9% (inactive) | 106% (inactive) | 106% (inactive) | 97.3% (inactive) | 104% (inactive) | 97.3% (inactive) | 99.7% (inactive) | 95.2% (inactive) | 98.4% (inactive) | 98.1% (inactive) | 87.9% (inactive) | 100% (inactive) | – |
| CCOC(=O)C1C(c2ccco2)C2(C#N)C(=N)OC1(C)C2(C#N)C#N (stereo not given) | – | – | – | – | – | – | – | – | – | – | – | – | – | 45.1% [100 µM] (inactive) and 0.896% [100 µM] (active) | – | – | – | – |
| CO[C@@H]([CH2][Hg][O]C(=O)c1ccccc1)[C@@H]([CH2][Hg][O]C(=O)c1ccccc1)OC | 50.2% (inactive) | 92.2% (inactive) | 83.8% (inactive) | 111% (inactive) | 93.8% (inactive) | 73.2% (inactive) | 96.4% (inactive) | -92.8% (active) | 113% (inactive) | 105% (inactive) | – | 110% (inactive) | 66.1% (inactive) | 46.4% (inactive) | -60.5% (active) | 118% (inactive) | 101% (inactive) | 104% (inactive) |
| CC[C@H](C)[C@H](NC(=O)[C@H]1CCCCN1C)C(=O)N(C)[C@H](CCc1nc(C(=O)N[C@@H](Cc2ccccc2)C[C@H](C)C(=O)O)cs1)C(C)C | 18.6% (inactive) | 25.2% (inactive) | 15.8% (inactive) | 46.8% (inactive) | 43.8% (inactive) | 12.3% (inactive) | 41.5% (inactive) | -4.67% (active) | 27.7% (inactive) | 73.3% (inactive) | 52.6% (inactive) | -3.33% (active) | 27.6% (inactive) | 14.2% (inactive) | 2.59% (active) | 21.5% (inactive) | 9.24% (active) | – |
| O=S1(=O)OCCO1 | – | – | 102% (inactive) | 96.3% (inactive) | 99.4% (inactive) | 117% (inactive) | 106% (inactive) | 106% (inactive) | 95.1% (inactive) | 99.7% (inactive) | – | 117% (inactive) | 101% (inactive) | 98.8% (inactive) | 102% (inactive) | 110% (inactive) | 99.2% (inactive) | 98.2% (inactive) |
| O=[P+](O)c1cccnc1 | 96.4% (inactive) | 100% (inactive) | 107% (inactive) | 107% (inactive) | 107% (inactive) | 103% (inactive) | 111% (inactive) | 108% (inactive) | – | 102% (inactive) | 88.2% (inactive) | 116% (inactive) | 107% (inactive) | 102% (inactive) | 102% (inactive) | 115% (inactive) | 101% (inactive) | 107% (inactive) |
| CC1(C)N(Nc2ccccc2)C(=O)C2CCCN21 (stereo not given) | 14.2% (inactive) | 13.7% (inactive) | 87% (inactive) | 75.1% (inactive) | 70.8% (inactive) | 85.1% (inactive) | 72.7% (inactive) | 0.57% (active) | 85.9% (inactive) | 85.9% (inactive) | 56.8% (inactive) | 13.6% (inactive) | 62.5% (inactive) | 80.1% (inactive) | 12.1% (inactive) | 88.1% (inactive) | 15.7% (inactive) | – |
| N#Cc1ccc(Cl)cc1 | 87% (inactive) | 106% (inactive) | 109% (inactive) | 109% (inactive) | 115% (inactive) | 109% (inactive) | 104% (inactive) | 114% (inactive) | – | 113% (inactive) | 104% (inactive) | – | 103% (inactive) | 103% (inactive) | 114% (inactive) | 123% (inactive) | 115% (inactive) | 117% (inactive) |
